High-throughput results deposited in PubChem BioAssay by several laboratories.
Hits are enriched below; roughly 3.5% of the tested compounds scored in any of these assays.
PG9 binder: small molecules binding HIV-1 gp120 antibody PG9 | actives 0.43% (n = 360,000) | inhibition, % at 6.7 µM | TR-FRET gp120-PG9 antibody binding | AID 624416; in the data active = inhibition above about 8.5%
UHRF1 MBD2 ctr: blocks human UHRF1 binding to methylated DNA; inhibition, % at 4.4 µM; AID 687016; Q96T88; UHRF1 binding to methylated oligo, TR-FRET; actives 0.75% (n = 370,000); in the data active = inhibition above about 21%;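 note: UHRF1 SRA domain binding a hemimethylated CpG hairpin DNA probe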
rCAG binder: binds r(CAG) RNA repeats | r(CAG) RNA repeat, TO-PRO-1 dye displacement fluorescence | inhibition, % at 3 µM | actives 1.3% (n = 370,000);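 active = inhibition above the plate cutoff, the mean of all test compounds on that plate plus 3 SD, cut at about 35% in these data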;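 note: higher means more dye released from RNA so lower well fluorescence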
LEDGF integ inh: blocks HIV-1 LEDGF/p75-dependent DNA integration. TR-FRET IN-LEDGF/p75 DNA integration, Eu/Cy5. inhibition, % at 3.7 µM. actives 0.64% (n = 370,000). AID 743269;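 active = inhibition above the screen-wide mean plus 3 SD, cut at about 13% in these data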;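 note: signal is the Cy5 over europium emission ratio at 671 and 618 nm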
DNMT1 block: inhibitors of human DNMT1; inhibition (reported as % activation of signal), % at 10 µM; actives 0.83% (n = 360,000); DNMT1 molecular beacon, Hinp1I cleavage, fluorescence; P26358; AID 588458; in the data active = inhibition above about 50%
MBD2 inh: inhibitors of human MBD2 binding to methylated oligonucleotide; inhibition, % at 4.4 µM; Q9UBB5; AID 686964; actives 0.31% (n = 370,000); TR-FRET; in the data active = inhibition above about 13%
rCAG bind conf: r(CAG) RNA repeat binding, confirmation; shares compounds with rCAG binder; TO-PRO-1 dye displacement fluorescence; inhibition, % at 3 µM; actives 70% (n = 4,300); AID 652065;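 active = inhibition above a per-plate cutoff, the mean inhibition of sample wells plus 3 SD, cut at about 35% in these data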;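 note: loss of TO-PRO-1 fluorescence as compound displaces dye from 1x1 AA loop RNA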
dCAG dye counter: DNA CAG dye complex inhibition counter-screen; d(CAG) DNA oligo TO-PRO-1 dye displacement, fluorescence; actives 94% (n = 4,300); shares compounds with rCAG binder; inhibition, % at 3 µM; AID 652068;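 active = inhibition above its plate's cutoff, the mean test-well inhibition plus 3 SD, cut at about 4.8% in these data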;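 note: hits displace the dye from DNA and so lower well fluorescence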
A number is an active result; - = inactive; . = no result shown.

SMILES	PG9 binder	UHRF1 MBD2 ctr	rCAG binder	LEDGF integ inh	DNMT1 block	MBD2 inh	rCAG bind conf	dCAG dye counter
CCOc1ccc(-n2c(SCC(=O)Nc3ccc(S(=O)(=O)Nc4nccs4)cc3)nnc2-c2ccco2)cc1	.	-	67.9	-	.	-	68.6	27.9
O=S(=O)(Nc1nc(CN2CCOCC2)nc2sc3c(c12)CCCC3)c1cc(F)ccc1F	-	-	50.5	-	-	-	38.5	9.6
Nc1nn2c(-c3ccccc3)cc(=O)[nH]c2c1N=Nc1ccc(Br)cc1	-	-	34.6	-	-	-	80.1	39.5
N=c1c(S(=O)(=O)c2ccc(Cl)cc2)cc2c(=O)n3ccccc3nc2n1CC1CCCO1 (stereo unspecified)	.	.	.	.	-	.	.	.
CCn1c(SCC(=O)Nc2ccccc2C)nnc1-c1ccccc1O	-	-	-	-	-	-	.	.
O=C(CSc1nnc(-c2ccccn2)n1-c1ccc(Cl)cc1)Nc1ccc(S(=O)(=O)Nc2nccs2)cc1	.	-	73.6	-	.	-	75.4	39.2
COc1ccccc1NC(=O)CN(c1ccccc1)S(=O)(=O)c1ccccc1	-	-	-	-	-	-	.	.
COc1cc(/C=C2\SC(=S)N(CC(=O)O)C2=O)ccc1OC(=O)c1ccco1	-	-	46	-	-	-	45	13
COc1cc(NS(=O)(=O)c2ccc(NC(=O)COc3cccc(C)c3)cc2)nc(OC)n1	-	-	-	-	-	-	.	.
Cc1[nH]c2ccccc2c1N=Nc1ccccc1C(=O)O	-	-	53	-	-	-	-	5.7
COc1ccc(Oc2ccc(C(F)(F)F)cc2NC(=O)CC(CC(=O)O)c2ccccc2)cc1 (stereo unspecified)	-	-	46.1	-	-	-	42.5	8.0
CCc1ccc(CNC(=O)c2ccc3nc(C4CCCCC4)oc3c2)nc1	-	-	-	-	-	-	.	.
CCOC(=O)C1=C(CSc2nc3c(cc2C#N)CN(C)CC3)OC(N)=C(C#N)C1c1ccc(Cl)cc1 (stereo unspecified)	-	-	34.8	-	-	-	-	11.0
O=C(O)C(Cc1c[nH]c2ccccc12)N1C(=O)C2C3c4ccccc4C(c4ccccc43)[C@@H]2C1=O (stereo partly specified)	-	-	50	-	-	-	45	12
CCOc1ccc(-n2c(SCC(=O)c3ccc4ccccc4c3)nnc2-c2ccc(OC)cc2)cc1	.	-	-	-	.	-	.	.
O=C(Nc1ccc([N+](=O)[O-])cc1)Nc1nc(-c2ccc(Cl)s2)cs1	-	-	51.5	-	-	-	68.5	48.0
CCOC(=O)c1c(-c2ccc(C)c(C)c2)csc1NC(=O)C1CC=CCC1C(=O)O (stereo unspecified)	-	-	44	-	-	-	58	19
CCOC(=O)C1CCCN(C/C(O)=C(\C#N)c2nc(-c3ccc(Cl)cc3)cs2)C1 (stereo unspecified)	-	-	35	-	-	-	58	17
CN=C1S/C(=C/c2cc(C)n(Cc3ccccc3)c2C)C(=O)N1C	.	-	.	-	.	-	.	.
Cc1ccc(C(=O)NCc2ccco2)o1	-	-	-	-	-	-	.	.
COc1cccc(CNC(=O)C(NS(=O)(=O)c2ccc3c(c2)CCN3C(C)=O)C(C)C)c1 (stereo unspecified)	-	-	-	-	-	-	.	.
Cc1ccc(-c2csc3ncnc(NS(=O)(=O)c4ccc(Cl)cc4)c23)cc1	-	-	-	-	-	-	.	.
COc1ccc(-c2ccc(NS(=O)(=O)c3cc([N+](=O)[O-])c(C)c([N+](=O)[O-])c3)cc2)nn1	-	-	55.5	-	-	-	42.5	15.1
CCCCCC(=O)NC1CCCCN(Cc2cccc(Cl)c2)C1=O (stereo unspecified)	.	-	-	-	.	-	.	.
CSc1ncc(Cl)c(C(=O)C(C#N)c2nc3c(C)cc(C)cc3c(=O)[nH]2)n1 (stereo unspecified)	-	-	62	-	-	-	81	50
SMILES	PG9 binder	UHRF1 MBD2 ctr	rCAG binder	LEDGF integ inh	DNMT1 block	MBD2 inh	rCAG bind conf	dCAG dye counter
COC(=O)C1=C(C)N(Cc2ccc(C(F)(F)F)cc2)C(=NCc2ccccc2C(F)(F)F)NC1c1cccc(Cl)c1 (stereo unspecified)	-	-	-	-	.	-	.	.
CS(=O)(=O)Nc1ccc(C(=O)CC(=O)Nc2ccc([N+](=O)[O-])cc2)cc1	-	-	37	-	-	-	-	9.4
NS(=O)(=O)c1cccc(NC(=O)CSc2nc3nc(-c4cccs4)cc(C(F)(F)F)c3c(=O)[nH]2)c1	-	-	50	-	-	-	77	45
COc1ccc(NC(=O)C/C(C)=N/NC(=O)c2ccccn2)c(OC)c1	-	-	-	-	-	-	.	.
COc1cc(C2C(C#N)=C(N)Oc3c2ccc2ccccc32)ccc1OCC(=O)Nc1ccc(C)cc1 (stereo unspecified)	-	-	38	-	-	-	-	13
O=c1[nH]c2ccccc2c2ccc(Cl)cc12	-	-	-	-	-	-	.	.
N#CC(=C(O)CN1CCN(c2ccccc2F)CC1)c1nc(-c2ccc(Cl)cc2)cs1	-	-	51	-	-	-	63	24
COc1ccc(C(=O)NNC(=O)C(=O)/C=C(\O)c2ccc(C)cc2)cc1	-	-	47	-	-	-	-	11
COC(=O)C12C=C3CC(C)=C3C(=O)N1Cc1[nH]c3ccccc3c1C2 (stereo unspecified)	.	-	-	-	.	-	.	.
COc1cc(C2C(C#N)=C(N)Oc3c2ccc2ccccc32)ccc1OCC(=O)Nc1cccc(C)c1 (stereo unspecified)	-	-	53	-	-	-	-	11
Cc1ccc(C(C)C)c(OCC(=O)NN2C(=O)c3ccccc3C2=O)c1	-	-	-	-	-	-	.	.
CCCNC(=O)C1(C)CCCN(C(=O)c2cc3ccccc3s2)C1 (stereo unspecified)	-	-	-	-	-	-	.	.
O=C(O)c1cccc(NC(=S)N/N=C/c2ccccc2OCc2ccc(Br)cc2)c1	-	-	80.0	-	-	-	85.0	55.4
O=C(O)c1ccccc1NS(=O)(=O)c1ccc(NNC(=S)Nc2ccc(OC(F)F)cc2)c([N+](=O)[O-])c1	-	-	101.0	-	-	-	95.2	80.3
COc1ccc(OC)c(CNc2ccc3c(c2)nc(C)n3C)c1	-	-	44	-	-	-	-	-
Nc1nn2c(-c3ccccc3)cc(=O)[nH]c2c1N=Nc1ccc(O)cc1	-	-	-	-	-	-	.	.
CS(=O)(=O)c1ccc(-c2nnc(NC(=O)c3ccc(S(=O)(=O)N4CCCC4)cc3)o2)cc1	-	-	36	-	-	-	-	4.7
Cc1ccccc1/C=C1\SC(=S)N(/N=C/c2cc([N+](=O)[O-])ccc2O)C1=O	-	-	36.8	-	-	-	-	10.5
Cc1nc(Oc2ccccc2)c2ccccc2n1	-	-	-	-	-	-	.	.
COC(=O)c1ccccc1NC(=O)CN1C(=O)CSC1=O	-	-	-	-	-	-	.	.
CC1(C(=O)NCc2cccc3ccccc23)CCN1Cc1ccc2ccccc2c1 (stereo unspecified)	-	-	-	-	-	-	.	.
CC(C)[C@@H](CO)N1Cc2nnn(Cc3ccccc3)c2-c2ccccc2S1(=O)=O	.	-	-	-	.	-	.	.
CCOC(=O)c1c(NC(=O)Nc2ccc(Cl)cc2)sc(C)c1C	-	-	-	-	-	-	.	.
Nc1nc(SCc2nc(-c3ccccc3)no2)[nH]c(=O)c1-c1ccccc1	-	-	-	-	-	-	.	.
